According to PubChem BioAssay (NCATS):
Inconclusive results are not listed. A call without a number means that no potency is given here. Calls of active or inactive are those of the source. Calls come from the whole dose curve; as a rule, active = well fitted curve in the direction sought with a large enough effect; inconclusive = small, poorly fitted or top-dose-only effect, or another doubt; inactive = no such curve, though single readings can be large; an effect the other way counts as inactive or inconclusive.

Legend:
[1] = qHTS to identify inhibitors of the type 1 interferon - major histocompatibility complex class I in skeletal muscle: primary screen against the NCATS LOPAC collection (AID 1347405);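 note: human myoblasts with HiBiT tag on endogenous HLA-B stimulated by IFN-beta; lytic HiBiT luminescence reporting HLA-B protein level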; note: potency is the fitted concentration of half-maximal effect
How it was run: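 IFN-beta-stimulated (4 ng/ml) HLA-B HiBiT knock-in myoblasts, compound-treated 24 hrs up to 46 uM final; signal via LgBiT complementation and furimazine luminescence.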

[2] = qHTS for inhibitors of adenylyl cyclases using a fission yeast platform: a pilot screen against the NCATS LOPAC library (AID 1347410)
How it was run: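 Growth medium went into the plates first, then compounds were pinned (final up to 57 µM), then CHP2027 yeast were added. Plates were incubated overnight (18 h) at 30C in the dark, and GFP was measured by laser scanning cytometry.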

[3] = qHTS to identify inhibitors of the type 1 interferon - major histocompatibility complex class I in skeletal muscle: primary screen against the NCATS Pharmaceutical Collection (AID 1347407);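 note: luminescence of HiBiT knocked into endogenous HLA-B as interferon-induced MHC class I level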
How it was run: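 Cells were seeded with 4 ng/ml IFN-beta, incubated 1 h, then dosed with compounds over eight 1:5 steps up to 46 uM final. After 24 h at 37 C, HiBiT lytic reagent was added and luminescence read after 10 min lysis in the dark.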

## CC(=O)c1c(O)c(C)c(O)c(Cc2c(O)c3c(c(C(=O)/C=C/c4ccccc4)c2O)OC(C)(C)C=C3)c1O
[1]
  Potency: inactive
[2]
  outcome: inactive

## NNC(N)=O
[1]
  Potency: inactive
[2]
  outcome: inactive

## CC(Cc1ccc(OCC(=O)O)cc1)NCC(O)c1cccc(Cl)c1 (centres undefined)
[1]
  Potency: inactive
[2]
  outcome: inactive

## N#CCCN
[1]
  Potency: inactive
[2]
  outcome: inactive

## C[C@H](N)Cc1cccc(C(F)(F)F)c1
[1]
  Potency: inactive
[2]
  outcome: inactive

## CN(C(=O)Cc1ccc(Cl)c(Cl)c1)C(CN1CCCC1)c1cccc(OCC(=O)O)c1 (centres undefined)
[1]
  Potency: inactive
[2]
  outcome: inactive

## OC1CCCCC1N1CCC(c2ccccc2)CC1 (centres undefined)
[1]
  Potency: inactive
[2]
  outcome: inactive

## CN1CC[C@@]2(C)c3cc(OC(=O)Nc4ccccc4)ccc3N(C)[C@@H]12
[1]
  Potency: inactive
[2]
  outcome: inactive

## Nc1ccc(CCN2CCN(c3cccc(C(F)(F)F)c3)CC2)cc1
[1]
  Potency: inactive
[2]
  outcome: inactive

## NC(CCCCCP(=O)(O)O)C(=O)O (centres undefined)
[1]
  Potency: inactive
[2]
  outcome: inactive

## COc1ccc(CNC(=O)/C=C/c2ccc3[nH]cc(CCN(C)C)c3c2)cc1
[1]
  Potency: inactive
[2]
  outcome: inactive

## Nc1cc2c(ncn2CCOCP(=O)(O)O)c(=O)[nH]1
[1]
  Potency: inactive
[2]
  outcome: inactive

## C[N+](C)(C)CC#CCN1CCCC1=O
[1]
  Potency: inactive
[2]
  outcome: inactive

## Cc1cc([C@@H]2CCCN2C)on1
[1]
  Potency: inactive
[2]
  outcome: inactive

## Cc1[nH]c2ccc(O)cc2c1CCN
[1]
  Potency: inactive
[2]
  outcome: inactive

## C[N+](C)(C)CC#CCOC(=O)Nc1cccc(Cl)c1
[1]
  Potency: inactive
[2]
  outcome: inactive

## CCCN1CC[C@@H]2c3cc(O)ccc3CC[C@@H]21
[1]
  Potency: inactive
[2]
  outcome: inactive

## NC(Cc1cc(O)c(O)cc1O)C(=O)O (centres undefined)
[1]
  Potency: inactive
[2]
  outcome: inactive

## CCOC(=O)c1ncn2c1[C@@H]1CCCN1C(=O)c1cc(OC)ccc1-2
[1]
  Potency: inactive
[2]
  outcome: inactive

## CC(N)c1cccc(Cl)c1Cl (centres undefined)
[1]
  Potency: inactive
[2]
  outcome: inactive

## CCCN1CCc2cc(O)cc3c2[C@H]1Cc1ccc(O)c(O)c1-3
[1]
  Potency: inactive
[2]
  outcome: inactive

## CCCN(CCC)C1Cc2cc(OC)c(OC)cc2C1
[1]
  Potency: inactive
[2]
  outcome: inactive

## OCc1cnc[nH]1
[1]
  Potency: inactive
[2]
  outcome: inactive

## NC(N)=Nc1ccc2[nH]c3c(c2c1)C[C@@]1(O)[C@H]2Cc4ccc(O)c5c4[C@@]1(CCN2CC1CC1)[C@H]3O5
[1]
  Potency: inactive
[2]
  outcome: inactive

## CC12NC(Cc3ccccc31)c1ccccc12 (centres undefined)
[1]
  Potency: inactive
[2]
  outcome: inactive

## C[C@@H]1O[C@@H](O[C@H]2C[C@@H](O)[C@]3(CO)[C@@H]4C(CC[C@]3(O)C2)[C@@]2(O)CC[C@H]([C@@H]3COC(=O)C3)[C@@]2(C)C[C@H]4O)[C@H](O)[C@H](O)[C@H]1O (some centres undefined)
[1]
  Potency: 1.12 µM (active)
[2]
  outcome: inactive

## N#C/C(=C/c1ccc(O)c(O)c1)C(N)=S
[1]
  Potency: inactive
[2]
  outcome: inactive

## N=C(N)c1ccc(CS(=O)(=O)F)cc1
[1]
  Potency: inactive
[2]
  outcome: inactive

## C[N+]1(C)CCc2cc3c(cc2[C@H]1[C@@H]1OC(=O)c2c1ccc1c2OCO1)OCO3
[1]
  Potency: inactive
[2]
  outcome: inactive

## CCCn1c(=O)c2[nH]c(C3CCCC3)nc2n(CCCOC(=O)c2ccc(S(=O)(=O)F)cc2)c1=O
[1]
  Potency: inactive
[2]
  outcome: inactive

## CC(=O)NBr
[1]
  Potency: inactive
[2]
  outcome: inactive

## CN(N=O)c1ccc(O)c(O)c1
[1]
  Potency: inactive
[2]
  outcome: inactive

## c1ccc2c(N3CCNCC3)cccc2c1
[1]
  Potency: inactive
[2]
  outcome: inactive

## NC(C(=O)O)c1cc(=O)[nH]o1 (centres undefined)
[1]
  Potency: inactive
[2]
  outcome: inactive

## CP(=O)(O)C1=CCNCC1
[1]
  Potency: inactive
[2]
  outcome: inactive

## CC(N)Cc1c[nH]c2ccc(O)cc12 (centres undefined)
[1]
  Potency: inactive
[2]
  outcome: inactive

## NC(=O)CI
[1]
  Potency: inactive
[2]
  outcome: inactive

## CC(C)(C)c1o[nH]c(=O)c1CC(N)C(=O)O (centres undefined)
[1]
  Potency: inactive
[2]
  outcome: inactive

## NC(=O)c1ccc(OCC(O)CN2CC=C(c3ccc(F)cc3)CC2)cc1 (centres undefined)
[1]
  Potency: inactive
[2]
  outcome: inactive

## COc1ccc2c(c1O)-c1cccc3c1[C@@H](C2)N(C)CC3
[1]
  Potency: inactive
[2]
  outcome: inactive

## CC(C)(C)OC(=O)NC1[C@H]2CNC[C@@H]12 (some centres undefined)
[1]
  Potency: inactive
[2]
  outcome: inactive

## C[CH2][Hg][S]c1ccccc1C(=O)O
[3]
  outcome: inactive

## CCCSP(=O)(OCC)SCCC
[3]
  outcome: inactive
